Activity calls are given as the source filed them. The calls were made as follows: active = hit-call score of the fitted dose curve at least 0.9, where 1 is the maximum; inactive = score below 0.9.
How the values were obtained:
[1] = target: Transcription factor E2F1 (Homo sapiens) (UniProt Q01094); assay: ATG_E2F_CIS: Attagene CIS-FACTORIAL HepG2 Assay for human E2F Transcription Factor 1 (AID 2282935); conditions: HepG2 Attagene cis-reporter, E2F reporter RNA transcripts; actives raise or lower the signal
Sequence of Transcription factor E2F1 (Homo sapiens) (Q01094 whole entry, looked up): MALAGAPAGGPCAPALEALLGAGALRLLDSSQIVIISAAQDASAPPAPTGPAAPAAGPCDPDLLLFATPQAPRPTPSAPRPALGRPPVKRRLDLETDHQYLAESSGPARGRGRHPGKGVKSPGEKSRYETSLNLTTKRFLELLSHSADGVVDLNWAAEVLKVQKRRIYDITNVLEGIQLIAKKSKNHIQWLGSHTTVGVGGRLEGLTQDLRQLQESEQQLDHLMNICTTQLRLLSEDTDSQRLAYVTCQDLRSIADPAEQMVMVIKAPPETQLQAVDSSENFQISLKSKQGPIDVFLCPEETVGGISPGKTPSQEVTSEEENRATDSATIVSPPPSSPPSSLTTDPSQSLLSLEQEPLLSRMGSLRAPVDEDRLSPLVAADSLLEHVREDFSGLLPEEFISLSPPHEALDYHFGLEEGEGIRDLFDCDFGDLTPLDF
Outline: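 Gain or loss of reporter transcript, fitted against DMSO, reflects E2F1-driven transcription. Transiently transfected HepG2 dosed 24 h before RNA isolation. Quantified by fluorescent RT-PCR products separated by capillary electrophoresis.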

[2] = ATG_E_Box_CIS: Attagene CIS-FACTORIAL HepG2 Assay for human Enhancer Box (E-box) (AID 2282936); conditions: HepG2 E-box cis-reporter transcription, actives raise or lower the signal
Outline: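 E-box-driven reporter transcripts measured in transiently transfected HepG2 after 24 h exposure: RNA reverse-transcribed, PCR-amplified, fluorescently labelled, digested and resolved by capillary electrophoresis. Gain or loss relative to DMSO.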

[3] = ATG_M_61_CIS: Attagene CIS-FACTORIAL HepG2 Assay for M61 Transcription Factor (Internal Marker) (AID 2282937); conditions: HepG2 Attagene CIS-FACTORIAL M61 internal marker reporter; actives raise or lower the signal
Outline: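 Human liver HepG2, transient MRTU transfection (cis promoter elements), 24 h compound. Total RNA → oligo(dT) RT → PCR → FAM label → HpaI → CE. Internal background marker; bidirectional fitting, DMSO = baseline.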

[4] = ATG_EGR_CIS: Attagene CIS-FACTORIAL HepG2 Assay for human Early Growth Response 1 (EGR1) (AID 2282938); conditions: HepG2 Attagene CIS-FACTORIAL EGR reporter mRNA; actives raise or lower the signal
Outline: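 Transient transfection of human HepG2 with multiple cis-regulated reporter units, chemical exposure 24 h, total RNA isolated. Reverse transcription, PCR, fluorescent labelling and capillary electrophoresis quantify reporter transcripts; activity fitted bidirectionally against DMSO.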

[5] = ATG_M_19_CIS: Attagene CIS-FACTORIAL HepG2 Assay for M19 Transcription Factor (Internal Marker) (AID 2282939); conditions: HepG2 Attagene CIS-FACTORIAL M19 internal marker reporter; actives raise or lower the signal
Outline: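 Following a 24 h exposure, RNA from transfected HepG2 cells was reverse-transcribed, PCR-amplified with reporter-specific primers, end-labelled with 6-FAM and HpaI-digested before capillary separation. Values represent gain or loss versus DMSO.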

[6] = ATG_ERE_CIS: Attagene CIS-FACTORIAL HepG2 Assay for Estrogen Response Element (ERE) (AID 2282940); conditions: HepG2 ERE cis-reporter, Attagene RNA transcript; actives raise or lower the signal
Outline: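 HepG2, transient cis-reporter units, 24 h exposure. RNA isolated, oligo(dT) RT, reporter-specific PCR, FAM extension, HpaI cut, CE detection. Gain/loss-of-signal vs DMSO.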

[7] = ATG_Ets_CIS: Attagene CIS-FACTORIAL HepG2 Assay for human Erythroblast Transformation Specific (ETS) (AID 2282941); conditions: HepG2 ETS cis-reporter transcription, actives raise or lower the signal
Outline: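 Bidirectional fit versus DMSO of reporter mRNA signal, detected by RT-PCR and capillary electrophoresis in HepG2 cells transiently transfected with cis-element reporters and dosed 24 h.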

[8] = target: Hepatocyte nuclear factor 3-beta (Homo sapiens) (UniProt Q9Y261); assay: ATG_FoxA2_CIS: Attagene CIS-FACTORIAL HepG2 Assay for human Forkhead box A2 (FOXA2) (AID 2282942); conditions: HepG2 cis-reporter transcription factor activity, 24 h; actives raise or lower the signal
Sequence of Hepatocyte nuclear factor 3-beta (Homo sapiens) (Q9Y261 whole entry, looked up): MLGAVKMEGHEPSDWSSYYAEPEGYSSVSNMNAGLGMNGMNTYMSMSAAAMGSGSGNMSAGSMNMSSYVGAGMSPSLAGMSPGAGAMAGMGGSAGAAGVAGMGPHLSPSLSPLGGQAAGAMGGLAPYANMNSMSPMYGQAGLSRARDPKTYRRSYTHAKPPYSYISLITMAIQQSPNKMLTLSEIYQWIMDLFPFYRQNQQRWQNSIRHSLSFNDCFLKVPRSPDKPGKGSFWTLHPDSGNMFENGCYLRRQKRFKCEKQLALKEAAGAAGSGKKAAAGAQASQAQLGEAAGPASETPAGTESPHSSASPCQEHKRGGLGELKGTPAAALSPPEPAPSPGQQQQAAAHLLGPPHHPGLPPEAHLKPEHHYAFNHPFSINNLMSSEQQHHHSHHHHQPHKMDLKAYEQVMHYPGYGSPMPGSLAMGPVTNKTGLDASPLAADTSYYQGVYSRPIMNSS
Outline: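 Transient MRTU transfection of HepG2 liver cells; 24 h treatment; total RNA → oligo(dT) RT → PCR → FAM primer extension → HpaI cut → CE. Bidirectional fit vs DMSO.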

[9] = ATG_FoxO_CIS: Attagene CIS-FACTORIAL HepG2 Assay for human Forkhead box O (FoxO) (AID 2282943); conditions: HepG2 Attagene cis-reporter, FoxO element, mRNA; actives raise or lower the signal
Outline: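 Human hepatoma HepG2 cells carry transiently introduced reporter transcription units controlled by cis promoter elements. Chemical treatment lasted 24 h, and mRNA signal was compared with DMSO.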

[10] = ATG_GATA_CIS: Attagene CIS-FACTORIAL HepG2 Assay for human GATA Binding Protein (AID 2282944); conditions: HepG2 GATA cis-element reporter, Attagene multiplex mRNA; actives raise or lower the signal
Outline: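 DMSO serves as negative control and baseline for bidirectional fitting of reporter mRNA changes. HepG2 cells bearing transiently transfected cis-promoter reporters were exposed 24 h; transcripts detected via RT-PCR and capillary electrophoresis.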

[11] = ATG_GLI_CIS: Attagene CIS-FACTORIAL HepG2 Assay for human Zinc Finger Protein GLI1 (AID 2282945); conditions: HepG2, Attagene cis-factorial reporter mRNA, GLI element; actives raise or lower the signal
Outline: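 Bidirectional curve fits relative to DMSO, using reporter mRNA levels from RT-PCR plus capillary electrophoresis. Cells were HepG2 transiently carrying cis-regulated reporter constructs, harvested 24 h after dosing.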

[12] = target: Bile acid receptor (Homo sapiens) (UniProt Q96RI1); assay: ATG_IR1_CIS: Attagene CIS-FACTORIAL HepG2 Assay for human Nuclear Receptor Subfamily 1 Group H Member 4 (NR1H4), IR1 submotif (AID 2282946); conditions: IR1 reporter transcription, actives raise or lower the signal
Sequence of Bile acid receptor (Homo sapiens) (Q96RI1 whole entry, looked up): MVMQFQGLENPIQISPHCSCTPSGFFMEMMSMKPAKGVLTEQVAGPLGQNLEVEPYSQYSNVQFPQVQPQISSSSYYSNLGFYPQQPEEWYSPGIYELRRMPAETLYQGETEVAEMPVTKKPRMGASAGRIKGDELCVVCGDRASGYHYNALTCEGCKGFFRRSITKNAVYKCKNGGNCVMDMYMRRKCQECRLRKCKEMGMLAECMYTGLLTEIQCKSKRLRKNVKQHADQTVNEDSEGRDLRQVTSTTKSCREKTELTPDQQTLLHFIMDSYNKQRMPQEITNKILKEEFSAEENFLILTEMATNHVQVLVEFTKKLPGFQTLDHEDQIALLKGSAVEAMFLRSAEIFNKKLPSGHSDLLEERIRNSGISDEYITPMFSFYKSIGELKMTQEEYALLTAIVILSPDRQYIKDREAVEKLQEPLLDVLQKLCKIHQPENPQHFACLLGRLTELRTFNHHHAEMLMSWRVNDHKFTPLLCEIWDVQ
Outline: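 HepG2 cells transiently transfected with multiplexed cis-element reporter units read endogenous transcription factor activity. After 24 h compound exposure, reporter mRNA was quantified by RT-PCR, fluorescent labelling, HpaI digestion and capillary electrophoresis; bidirectional fitting versus DMSO baseline.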

[13] = ATG_GRE_CIS: Attagene CIS-FACTORIAL HepG2 Assay for human Glucocorticoid Response Elements (GRE) (AID 2282947); conditions: HepG2 GRE cis-reporter, Attagene multiplex mRNA; actives raise or lower the signal
Outline: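 Reporter transcripts read by RT-PCR with capillary electrophoresis fluorescence after a 24 h chemical exposure of HepG2 cells transiently transfected with multiple cis-element reporter units. Gain or loss fitted against DMSO.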

[14] = ATG_ISRE_CIS: Attagene CIS-FACTORIAL HepG2 Assay for human Interferon Regulatory Factor 1 (IRF1) binding to an Interferon-Stimulated Response Element (ISRE) (AID 2282948); conditions: HepG2 ISRE cis-reporter (Attagene), mRNA transcription readout; actives raise or lower the signal
Outline: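 Uses HepG2 liver cells transfected with cis-regulated reporters and measures mRNA 24 h post-dosing through RT-PCR, primer-extension labelling and capillary electrophoresis, with DMSO as negative control.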

[15] = ATG_M_32_CIS: Attagene CIS-FACTORIAL HepG2 Assay for M32 Transcription Factor (Internal Marker) (AID 2282949); conditions: HepG2 Attagene cis-factorial M32 reporter, mRNA; actives raise or lower the signal;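 also: background control marker of the multiplexed CIS panel rather than a real target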
Outline: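 HepG2 human liver cells transiently transfected with cis-promoter-driven multiple reporter transcription units, dosed 24 h. Reporter mRNA quantified by RT-PCR, FAM-labelled primer extension, HpaI digest and capillary electrophoresis; bidirectional fit versus DMSO baseline.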

[16] = ATG_M_06_CIS: Attagene CIS-FACTORIAL HepG2 Assay for M06 Transcription Factor (Internal Marker) (AID 2282950); conditions: HepG2 Attagene CIS-FACTORIAL M06 internal marker reporter; actives raise or lower the signal
Outline: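 Fluorescence-labelled RT-PCR products from cis-promoter reporter units, cut with HpaI and resolved by capillary electrophoresis, give the signal. Cells are human HepG2, dosed for 24 h. Serves as background control, fitted relative to DMSO.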

[17] = target: Hepatocyte nuclear factor 6 (Homo sapiens) (UniProt Q9UBC0); assay: ATG_HNF6_CIS: Attagene CIS-FACTORIAL HepG2 Assay for human Hepatocyte Nuclear Factor 6 (HNF6) (AID 2282952); conditions: HepG2 Attagene cis-factorial HNF6 reporter transcription; actives raise or lower the signal
Sequence of Hepatocyte nuclear factor 6 (Homo sapiens) (Q9UBC0 whole entry, looked up): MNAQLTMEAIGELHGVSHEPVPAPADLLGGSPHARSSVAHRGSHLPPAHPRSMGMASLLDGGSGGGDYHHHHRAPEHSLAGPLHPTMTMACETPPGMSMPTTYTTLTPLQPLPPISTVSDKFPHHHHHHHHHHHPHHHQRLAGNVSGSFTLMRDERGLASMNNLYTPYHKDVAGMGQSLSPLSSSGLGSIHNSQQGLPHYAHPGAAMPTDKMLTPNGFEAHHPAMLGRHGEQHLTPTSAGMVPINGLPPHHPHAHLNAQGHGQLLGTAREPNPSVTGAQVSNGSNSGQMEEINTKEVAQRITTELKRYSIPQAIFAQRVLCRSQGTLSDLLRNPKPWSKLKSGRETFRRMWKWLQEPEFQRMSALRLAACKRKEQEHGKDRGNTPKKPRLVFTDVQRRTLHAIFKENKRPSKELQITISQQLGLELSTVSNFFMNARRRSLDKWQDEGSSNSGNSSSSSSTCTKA
Outline: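 Activity values derive from bidirectional fitting against DMSO of reporter mRNA levels, measured by capillary electrophoresis of labelled RT-PCR products from HepG2 cells exposed 24 h.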

[18] = target: Heat shock factor protein 1 (Homo sapiens) (UniProt Q00613); assay: ATG_HSE_CIS: Attagene CIS-FACTORIAL HepG2 Assay for human Heat Shock Transcription Factor 1 (HSE) (AID 2282953); conditions: HepG2 HSE cis-reporter, Attagene RNA transcription; actives raise or lower the signal
Sequence of Heat shock factor protein 1 (Homo sapiens) (Q00613 whole entry, looked up): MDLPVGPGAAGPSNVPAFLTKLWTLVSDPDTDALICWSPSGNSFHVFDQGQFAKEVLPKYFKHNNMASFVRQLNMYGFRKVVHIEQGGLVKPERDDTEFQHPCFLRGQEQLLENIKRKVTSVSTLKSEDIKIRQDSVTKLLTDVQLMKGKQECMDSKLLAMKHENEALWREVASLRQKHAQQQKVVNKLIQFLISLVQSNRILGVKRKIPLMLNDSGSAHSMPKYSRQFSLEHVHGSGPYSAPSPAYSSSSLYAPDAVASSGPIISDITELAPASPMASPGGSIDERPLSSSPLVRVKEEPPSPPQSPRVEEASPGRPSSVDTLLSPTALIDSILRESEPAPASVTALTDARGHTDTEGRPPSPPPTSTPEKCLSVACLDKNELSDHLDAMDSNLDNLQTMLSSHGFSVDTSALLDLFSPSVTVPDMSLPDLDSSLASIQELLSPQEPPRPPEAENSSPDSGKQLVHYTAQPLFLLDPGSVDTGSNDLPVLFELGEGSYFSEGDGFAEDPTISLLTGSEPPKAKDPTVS
Outline: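 After a 24 h incubation with test chemical, transfected HepG2 cells were harvested for RNA; reporter transcripts were measured by RT-PCR and capillary electrophoresis. Values reflect gain or loss of signal relative to DMSO.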

[19] = ATG_MRE_CIS: Attagene CIS-FACTORIAL HepG2 Assay for human Metal Responsive Element (MRE) (AID 2282954); conditions: HepG2 MRE cis-reporter transcription, Attagene multiplex; actives raise or lower the signal
Outline: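 Endogenous MRE-dependent transcription read as reporter mRNA in transiently transfected human HepG2 cells at 24 h. RNA reverse-transcribed, PCR-amplified, labelled and resolved by capillary electrophoresis; gain or loss relative to DMSO.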

[20] = target: Hypoxia-inducible factor 1-alpha (Homo sapiens) (UniProt Q16665); assay: ATG_HIF1a_CIS: Attagene CIS-FACTORIAL HepG2 Assay for human Hypoxia Inducible Factor 1 (HIF1A) (AID 2282951); conditions: HepG2 Attagene cis-factorial HIF1a reporter transcription; actives raise or lower the signal
Sequence of Hypoxia-inducible factor 1-alpha (Homo sapiens) (Q16665 whole entry, looked up, the tested form may be a part): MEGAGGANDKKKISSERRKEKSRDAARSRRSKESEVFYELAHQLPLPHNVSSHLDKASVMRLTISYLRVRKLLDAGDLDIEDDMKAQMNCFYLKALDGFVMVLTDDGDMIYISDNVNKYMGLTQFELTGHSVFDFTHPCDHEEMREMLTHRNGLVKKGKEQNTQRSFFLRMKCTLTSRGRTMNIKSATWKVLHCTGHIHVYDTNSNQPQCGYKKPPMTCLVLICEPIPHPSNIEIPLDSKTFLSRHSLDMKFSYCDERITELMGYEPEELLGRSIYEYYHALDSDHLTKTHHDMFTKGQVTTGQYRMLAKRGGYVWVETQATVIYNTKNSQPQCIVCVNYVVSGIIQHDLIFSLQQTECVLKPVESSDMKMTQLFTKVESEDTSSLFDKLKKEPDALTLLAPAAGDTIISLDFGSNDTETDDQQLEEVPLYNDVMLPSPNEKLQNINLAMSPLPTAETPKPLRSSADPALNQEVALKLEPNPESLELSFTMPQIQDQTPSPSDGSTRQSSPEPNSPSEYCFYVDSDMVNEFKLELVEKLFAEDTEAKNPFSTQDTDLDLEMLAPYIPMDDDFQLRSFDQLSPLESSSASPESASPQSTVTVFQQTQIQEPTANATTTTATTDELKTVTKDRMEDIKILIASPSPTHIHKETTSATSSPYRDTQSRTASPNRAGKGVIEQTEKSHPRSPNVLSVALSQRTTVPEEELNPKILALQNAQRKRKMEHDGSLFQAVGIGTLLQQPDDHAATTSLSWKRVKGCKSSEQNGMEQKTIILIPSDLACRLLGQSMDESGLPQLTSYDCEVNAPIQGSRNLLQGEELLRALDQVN
Outline: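 Transient MRTU transfection of human HepG2 liver cells, 24 h compound treatment, then total RNA isolation, oligo(dT) reverse transcription, PCR amplification, fluorescent labelling and capillary electrophoresis of reporter fragments. Gain or loss relative to DMSO.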

Measured: AC50

O=C(O)C(F)(F)C(F)(F)C(F)(F)C(=O)O
not listed: [20]
inactive: all other assays above

CN1CN(C)CN(C)C1
active: [14] 74.3 µM | [18] 160 µM | [19] 182 µM
not listed: [17]
inactive: all other assays above

O=C1C=CC(=O)N1c1ccc(Cc2ccc(N3C(=O)C=CC3=O)cc2)cc1
active: [2] 44.9 µM | [4] 21.4 µM | [20] 46.9 µM | [17] 50.7 µM | [18] 55.2 µM
not listed: [16]
inactive: all other assays above

CCCCOC(=O)C(C)O (centres undefined)
not listed: [20]
inactive: all other assays above

O=C(O)C(F)(F)OC(F)(F)C(F)(F)OC(F)(F)C(F)(F)OC(F)(F)F
active: [18] 104 µM
not listed: [16]
inactive: all other assays above

OCCCc1cccnc1
not listed: [20]
inactive: all other assays above

CN(N=O)C(=O)N[C@@H]1[C@@H](O)[C@H](O)[C@@H](CO)O[C@@H]1O
not listed: [17]
inactive: all other assays above

CCn1c2ccccc2c2ccccc21
active: [19] 73.9 µM
not listed: [17] | [20]
inactive: all other assays above

O=C(Cl)c1ccc(Cl)cc1Cl
active: [18] 163 µM
not listed: [20]
inactive: all other assays above

CCCCCCCCCCCCCC[P+](CCCC)(CCCC)CCCC
active: [18] 0.82 µM | [19] 0.871 µM
not listed: [16]
inactive: all other assays above

CCC/C=C/CO
not listed: [16]
inactive: all other assays above

C[Si](Cl)(Cl)CCC(F)(F)C(F)(F)C(F)(F)C(F)(F)C(F)(F)C(F)(F)F
not listed: [20]
inactive: all other assays above

NC(=O)C(F)(F)C(F)(F)C(F)(F)C(F)(F)C(N)=O
not listed: [20]
inactive: all other assays above

CCC(=O)OC(C)c1ccccc1 (centres undefined)
not listed: [16]
inactive: all other assays above

COCCOCCC[Si](C)(O[Si](C)(C)C)O[Si](C)(C)C
active: [12] 51 µM | [13] 8.99 µM | [18] 20.3 µM
not listed: [16]
inactive: all other assays above
